This note sets out measurements from PubChem BioAssay (NCATS).

Results filed as inconclusive are left out. The source made the active and inactive calls. The call rests on the fitted dose curve.
Potency means the concentration at half of the fitted maximal effect.

This test is described as follows: Primary qHTS to identify inhibitors of SARS-CoV-2 cell entry (AID 1645846). Further: nearly all actives have a fitted effect of over 45% in size. The following applies: SARS-CoV-2 pseudovirus cell entry assay, luminescence; activity change, negative = inhibition: at 57.1 µM (top of the series) unless noted. In short, it runs like this:
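Using luciferase-reporting pseudoviruses carrying Wuhan-Hu-1 spike, the screen tracks entry into stably ACE2-expressing cells over 48 hr. Activity is expressed relative to spike particles versus particles lacking any fusion protein.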
Consider `CCNC(=O)Nc1ncc(-c2cc(-c3c(C)cc(OC)cc3C)nc(-c3cnccn3)n2)s1`, for which the activity change, negative = inhibition is -1.07%. For `CC(C)C(N)C(=O)OCC(CO)OCn1cnc2c(=O)[nH]c(N)nc21` (stereo not given), the activity change, negative = inhibition was -6.77%. With `O=C(O)CCCCN(CCc1ccccc1OCc1ccc(CCc2ccccc2)cc1)Cc1ccc(C(=O)O)cc1`, the Potency entry was “inactive”. As for `C/C=C/C[C@@H](C)C(=O)[C@H]1C(=O)N[C@@H](C(C)C)C(=O)N(C)CC(=O)N(C)[C@@H](CC(C)C)C(=O)N[C@@H](C(C)C)C(=O)N(C)[C@@H](CC(C)C)C(=O)N[C@@H](C)C(=O)N[C@H](C)C(=O)N(C)[C@@H](CC(C)C)C(=O)N(C)[C@@H](CC(C)C)C(=O)N(C)[C@@H](C(C)C)C(=O)N1C`, the activity change, negative = inhibition was -14.4% [at 27.1 µM]. With `COC(=O)C1=C(C)NC(c2ncc(F)cc2F)=N[C@H]1c1ccc(F)cc1Cl`, the Potency result is “inactive”. Same read-out and setting: for `CO[C@H]1/C=C/O[C@@]2(C)Oc3c(C)c(O)c4c(O)c(c5c(c4c3C2=O)=NC2(CCN(CC(C)C)CC2)N=5)NC(=O)/C(C)=C/C=C/[C@H](C)[C@H](O)[C@@H](C)[C@@H](O)[C@@H](C)[C@H](OC(C)=O)[C@@H]1C` the value was “inactive”. Consider `c1ccc(CNCc2ccc(CN3CCCNCCNCCCNCC3)cc2)nc1`, for which the activity change, negative = inhibition was -7.13%. Consider `CC(/C=C/[C@@H]1C[C@]1(C)c1ccc2c(c1)C(C)(C)CCC2(C)C)=C\C(=O)O`, for which the activity change, negative = inhibition is -10.9%. Consider `C=CC(=O)N1CCC(CNc2ncnc(N)c2-c2ccc(Oc3ccccc3)cc2)CC1`, for which the activity change, negative = inhibition was -20.9%. Turning to `Cc1ccc(NC(=O)Nc2nnc(Sc3ncnc4cc(OCCCN5CCOCC5)ccc34)s2)cc1`, the Potency entry is “inactive”. `CC(C)S(=O)(=O)c1ccc2nccc(Nc3ccc4scnc4c3)c2c1`: the activity change, negative = inhibition is -14.4%. As for `CCOc1cc(C(=O)N2CCC(N3CCN(C)CC3)CC2)ccc1Nc1ncc2c(n1)N(C1CCCC1)c1ccccc1C(=O)N2C`, the Potency is 25.1 µM (active).

Consider `Cc1nc(NC(=O)N2CCCC2C(N)=O)sc1-c1ccnc(C(C)(C)C(F)(F)F)c1` (stereo not given), for which the activity change, negative = inhibition was -29.8%. For the compound `O=C(Cc1ccccc1)Nc1nnc(CCSCCc2nnc(NC(=O)Cc3ccccc3)s2)s1`, the Potency entry is “inactive”.

As for `CCOCc1nc2c(N)nc3ccccc3c2n1CC(C)(C)O`, the activity change, negative = inhibition is -25%. With `NS(=O)(=O)NCCNc1nonc1C(=Nc1ccc(F)c(Br)c1)NO`, the activity change, negative = inhibition is -14.4%.

As to `Nc1ncnc2c1ncn2[C@@H]1O[C@H](CO)C[C@H]1O`, the activity change, negative = inhibition is -13%. With `CC1=C(c2ccc(O)cc2)[C@H](c2ccc(OCCN3CCCCC3)cc2)Oc2cc(O)ccc21`, the activity change, negative = inhibition is -47.4%. Regarding `CONC(=O)c1ccccc1Nc1cc(Nc2cc(C)nn2C(C)C)ncc1Cl`, the activity change, negative = inhibition was -10.2%.

`CCOc1ccc(-n2c([C@@H](C)N(Cc3cccnc3)C(=O)Cc3ccc(F)c(C(F)(F)F)c3)nc3ncccc3c2=O)cc1`: the activity change, negative = inhibition is -17.6%. Regarding `COc1cc(-c2cn(C)c(=O)c3cnccc23)c(OC)cc1CN(C)C`, the activity change, negative = inhibition was -18.5%. The same measure, in the same setting: the result for `Cc1[nH]cnc1CN1CCN(C(=O)N[C@@H](CC(C)C)C(=O)O)[C@@H](Cc2ccccc2)C1=O` reads 3.22%.

`CCn1c(N)c(C(=O)NC)c(=O)c2ccc(C#CC(C)(O)COC)nc21` (stereo not given): the activity change, negative = inhibition stood at 2.21%. With `O=C1CC[C@H](N2Cc3c(OCc4ccc(CN5CCOCC5)cc4)cccc3C2=O)C(=O)N1`, the activity change, negative = inhibition was -23.3%. As to `COc1c(C)cc(NC(=O)c2nn(Cc3ccc(F)cc3)c3c2CN(C(=O)c2ccc[nH]2)C[C@]3(C)C(N)=O)cc1C`, the Potency entry was “inactive”. Turning to `O=C(c1c(F)ccc(NS(=O)(=O)N2CC[C@@H](F)C2)c1F)c1c[nH]c2ncc(-c3cnc(C4CC4)nc3)cc12`, the activity change, negative = inhibition is -17.3%. Consider `N#Cc1ccc(Cn2cncc2CN2CCN(c3cccc(Cl)c3)C(=O)C2)cc1`, for which the Potency result was “inactive”. As to `O=C(c1ccc(/C=C/c2n[nH]c3ccccc23)cc1)N1CCNCC1`, the Potency result is “inactive”.

`O=C(O)[C@H](CC(=O)N1C[C@H]2CCCC[C@H]2C1)Cc1ccccc1`: the activity change, negative = inhibition was -3.3%. As for `O=c1cc(N2CCOCC2)oc2c(-c3ccc4c(c3)OCCO4)csc12`, the activity change, negative = inhibition is -5.73%. Regarding `CCN(c1cc(-c2ccc(CN3CCOCC3)cc2)cc(C(=O)NCc2c(C)cc(C)[nH]c2=O)c1C)C1CCOCC1`, the Potency entry is “inactive”. Still for that read-out and setting: for `O=C(Nc1cnn2ccc(N3CCC[C@@H]3c3cc(F)ccc3F)nc12)N1CC[C@H](O)C1` the value was “inactive”. For the compound `C[C@H]1CN(C2COC2)CCN1c1ccc(Nc2cc(-c3ccnc(N4CCn5c(cc6c5CC(C)(C)C6)C4=O)c3CO)cn(C)c2=O)nc1`, the activity change, negative = inhibition was -10.4%. Turning to `CN(CCOc1ccc(-c2ccc3c(c2)OCO3)cc1C(C)(C)C)CC(=O)O`, the activity change, negative = inhibition was -18.5%.

Turning to `CC(=O)[C@]1(N)Cc2c(O)c3c(c(O)c2[C@@H](O[C@H]2C[C@H](O)[C@H](O)CO2)C1)C(=O)c1ccccc1C3=O`, the Potency entry was “inactive”.
